Screens from PubChem BioAssay.
Sampled rows, rich in hits. Any-hit rate of the full collection: about 4.2%.
S1P4 agonist – S1P4 receptor agonists, primary screen, cell-based; AID 1509, 2009; hit rate 0.35% among 220,000; activation, % at 4.98 µM; S1P4-expressing cell line, agonist reporter assay; in the data active = activation above about 11%;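 note: 0% = DMSO vehicle and 100% = reference agonist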
Target sequence (O95977 whole entry, looked up): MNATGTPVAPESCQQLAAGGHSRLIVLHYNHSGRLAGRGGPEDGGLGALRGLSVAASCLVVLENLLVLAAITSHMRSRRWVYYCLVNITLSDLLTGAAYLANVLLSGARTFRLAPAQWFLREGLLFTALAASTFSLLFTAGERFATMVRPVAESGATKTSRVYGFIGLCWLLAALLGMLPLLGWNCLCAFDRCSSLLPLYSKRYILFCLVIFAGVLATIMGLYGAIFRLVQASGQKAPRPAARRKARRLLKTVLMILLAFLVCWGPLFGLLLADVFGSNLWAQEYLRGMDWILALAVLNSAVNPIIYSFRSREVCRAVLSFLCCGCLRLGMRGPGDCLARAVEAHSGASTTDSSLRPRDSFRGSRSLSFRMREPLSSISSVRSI
S1P4 antag – S1P4 receptor antagonists, primary screen, cell-based; hit rate 0.26% among 220,000; inhibition, % at 4.98 µM; S1P4-expressing cells, antagonist mode, reporter read-out; Sphingosine 1-phosphate receptor 4 (Homo sapiens), O95977; in the data active = inhibition above about 29%;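 note: 0% = wells stimulated with agonist and 100% = vehicle wells without agonist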
CHOP inhibitor – inhibitors of CHOP promoter induction, primary screen, cell-based, unfolded protein response, luciferase reporter | hit rate 3.8% among 220,000 | inhibition, % at 10 µM | CHO-K1 CHOP-promoter luciferase, tunicamycin-induced, 15-18 h | AID 2732, 2010;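 active = compounds that reduced the stress-induced luciferase reporter signal by more than about 70% of percent inhibition, limit read from the data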;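 note: 0% = tunicamycin plus vehicle and 100% = wells without tunicamycin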
Hsp70 activator – Hsp70 transcriptional activators, primary screen, cell-based, HeLa, Hsp70 promoter luciferase, luminescence, 10 µM; HeLa Hsp70 promoter luciferase reporter; scaled: vehicle 0, proteasome-inhibitor control 100%; activation, % at 10 µM; hit rate 0.04% among 200,000;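 active = activation above the mean across all tested compounds plus 3 SD, cutoff set per campaign, cut at about 5.5% in these data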;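 note: 100% = MG132 at 30 µM as the positive control and 0% = DMSO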
CHOP confirm – retest of CHOP induction inhibitors, confirmation, cell-based; shares compounds with CHOP inhibitor; hit rate 45% among 2,100; inhibition, % at 10 µM; CHO-CHOP promoter luciferase reporter, tunicamycin-induced, luminescence;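 active = mean of three repeat readings of reporter signal inhibition above a set limit, cut at about 70% in these data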;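 note: 0% = tunicamycin plus vehicle and 100% = wells lacking tunicamycin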
* marks the source's active call; other numbers are inactive results; . = no result given; ! = a repeat was not active.

SMILES | S1P4 agonist | S1P4 antag | CHOP inhibitor | Hsp70 activator | CHOP confirm
COc1ccc(/C(C)=N\Nc2nc(-c3ccccc3)cc(=O)[nH]2)cc1 | 0.0 | -10.0 | 10.6 | 0.3 | .
Cc1ccc(Nc2nc(N)c([N+](=O)[O-])c(NCc3ccccc3)n2)cc1 | -0.1 | -8.4 | 103.8* | . | 35.1
Cc1ccc2nc(Nc3nc(CSc4nnnn4-c4ccccc4)cc(=O)[nH]3)nc(C)c2c1 | 2.4 | -12.5 | 41.8 | -0.1 | .
Cc1ccc(N2CCN(CC(O)COc3cccc(C)c3)CC2)cc1 (stereo unspecified) | -0.4 | -1.7 | 5.7 | . | .
COCc1c(C#N)c(NCc2cc(OC)c(OC)c(OC)c2)nc(C)c1[N+](=O)[O-] | 2.0 | 9.8 | 27.8 | . | .
O=C(Nc1cccc(-c2nc3ccccc3[nH]2)c1)c1cccc(NC(=O)c2ccco2)c1 | -0.2 | -6.6 | 107.0* | -0.5 | -19.8
O=C(CC(=O)c1ccccc1O)c1cccc(F)c1 | 0.9 | 9.9 | . | 1.8 | 55.6
N=c1n(CCN2CCCCC2)c2ccccc2n1CC(O)c1cccc(Br)c1 (stereo unspecified) | 0.4 | 8.1 | 14.6 | -0.2 | .
CCN1C(=O)C(CC(=O)Nc2ccc(OC)cc2)N(CCc2ccccc2)C1=S (stereo unspecified) | 1.8 | -3.0 | 7.8 | -0.3 | .
Cc1nc(NC(=O)CSc2nc3cccnc3n2Cc2ccccc2)sc1C | 0.7 | -10.9 | 103.7* | 0.3 | 91.4*
CNc1ccc(Br)cc(C(=O)/C=C/c2ccc(Cl)cc2Cl)c1=O | 1.1 | -9.0 | 103.2* | 0.2 | -29.8
O=C(CSc1nc2ccsc2c(=O)n1CC1CCC(C(=O)O)CC1)c1ccc(Cl)cc1 (stereo unspecified) | -0.5 | -5.1 | 101.9* | -0.2 | -33.6
O=C1c2ccccc2C(=O)C1c1nccc2ccccc12 | -0.9 | -26.0 | 106.4* | 0.1 | 104.0*
COc1ccccc1-n1cc([C@@H]2C[C@H]3CN(c4ccccc4)C(=O)[C@]34CCCN24)cn1 | 0.2 | -18.9 | 102.0* | 0.1 | 103.7*
CC[C@H](C)[C@H](NC(=O)c1ccc(Cl)cc1)C(=O)OCC(=O)c1ccc2c(c1)NC(=O)CO2 | -0.8 | -1.4 | 104.6* | 0.0 | 30.4
Cc1nnc(NC(=O)c2sc3nc(-c4cccs4)cc(C(F)(F)F)c3c2N)s1 | 1.6 | -10.7 | 106.2* | -0.1 | 94.0*
CCOC(=O)C1=C(N)n2c(s/c(=C\c3cccnc3)c2=O)=C(C(=O)OC)C1c1cccnc1 (stereo unspecified) | -0.9 | -1.9 | . | -0.2 | .
NC(=O)CC(NC(=O)Cc1cccc2ccccc12)c1ccc(NCc2ccc(F)cc2)c([N+](=O)[O-])c1 (stereo unspecified) | . | . | 105.3* | . | 108.2*
CCOC(=O)CC1C(=O)NCCN1C(=O)NC1CCCCC1 (stereo unspecified) | 0.4 | -20.8 | 7.4 | -0.3 | .
O=C(CC(=O)c1ccccc1O)c1ccc(F)cc1 | -1.7 | 0.0 | 101.1* | 0.0 | 62.3
Cc1ccc2[nH]c(=O)c(COC(=O)C3CCCO3)cc2c1 (stereo unspecified) | -1.3 | -13.1 | 5.2 | -0.1 | .
CCOc1ccc(/C=N/NC(=O)Cc2csc(Nc3cccc(C(F)(F)F)c3)n2)cc1 | 0.8 | 2.3 | 106.2* | -0.2 | 31.8
O=C(COc1ccc(Br)cc1Br)NC(=S)N1CCCc2ccccc21 | -0.9 | -10.1 | -43.5 | -0.6 | .
CCOc1cc(/C=C2/C(=O)ON=C2C)ccc1OCc1ccccc1F | 1.0 | 8.2 | 98.9* | 0.2 | 111.7*
Cc1c(NC2(C#N)CCCCC2)c(=O)n(-c2ccccc2)n1C | 0.9 | -0.9 | 10.8 | -0.3 | .
SMILES | S1P4 agonist | S1P4 antag | CHOP inhibitor | Hsp70 activator | CHOP confirm
CCOC(=O)c1c(CC(C)C)csc1NC=O | 0.8 | -12.7 | 99.2* | 0.3 | 25.5
CC(C)(C)c1ccc(C(=O)Nc2ccc(CC(=O)O)cc2)o1 | -0.7 | 2.3 | 97.7* | -0.6 | 92.1*
C/C(=N\NC(=O)C1CC1)c1ccc(Cl)c(Cl)c1 | -0.6 | 3.6 | -16.5 | -0.1 | .
Cc1oc2ccc(O)cc2c1C(=O)c1ccc([N+](=O)[O-])cc1 | 0.0 | -14.8 | 27.4 | -0.4 | .
CC1=CC(C)(C)NC(=S)N1c1ccc(C)c(C)c1 | -0.2 | -18.5 | 10.4 | 0.0 | .
COc1ccc(C2/C=C\CN(C(=O)C3CCCCC3)CC(=O)N2Cc2ccc(F)cc2)cc1 (stereo unspecified) | . | . | 36.4 | . | .
O=C(CCl)Nc1cn(-c2ccccc2)nc1-c1ccccc1 | -1.6 | 17.3 | 106.8* | -0.4 | 105.7*
COc1cccc(C(c2c(NC(=O)c3ccccc3)sc(C)c2C)N2CCN(C)CC2)c1 (stereo unspecified) | 1.2 | -15.6 | 23.0 | -0.4 | .
CCCc1ccc(-c2cc(N)n[nH]2)cc1 | -0.6 | -1.7 | 15.8 | 0.3 | .
Cc1cc(C)c2nc(C(F)(F)F)c(C#N)c(N)c2c1 | 3.0 | -1.7 | 106.5* | -0.2 | 116.3*
CCOc1cc(/C=C2/NC(=O)N(CC(=O)Nc3cccc(C)c3)C2=O)ccc1OCC(N)=O | 3.6 | -29.1 | 14.9 | -0.3 | .
CC(C)Cn1c(N)c(C(=O)COC(=O)C2CCCCC2)c(=O)n(C)c1=O | -0.4 | -18.7 | 99.7* | -0.1 | 77.8*
CCCCN(CCCC)C(=O)CSc1nnc(-c2cc(OC)c(OC)c(OC)c2)o1 | 0.0 | 3.0 | 39.9 | -0.3 | .
Cc1ccc2[nH]c3c(c2c1)CN(C(=O)CN1CCN(c2cccc(C)c2C)CC1)CC3 | -0.2 | 3.6 | 102.5* | 2.7 | 112.3*
COc1cc(CNCc2ccccn2)ccc1OCc1ccc(Cl)cc1Cl | -0.1 | -5.2 | 98.1* | -0.2 | 106.1*
C[N+]1(CCC(=O)c2ccccc2)CCCCC1 | -0.4 | -3.2 | 97.3* | -0.6 | 10.2
O=C(CSc1nnc(-c2ccccc2)o1)Nc1ccccc1F | -6.7 | -18.2 | 11.4 | -0.5 | .
Cc1ccccc1C(=O)Nc1ccc(C(=O)NNC(=O)CCCOc2ccc(Cl)cc2Cl)cc1 | 0.4 | -14.7 | 112.5* | -0.3 | 5.9
CC(C)(C)C1=CC(=O)C(=O)C(C(C)(C)C)=C1 | 2.1 | -26.8 | 103.9* | 0.4 | -178.4
Cc1ccc(NC(=O)NC(=O)CN2C(=O)NC3(CCCCCCC3)C2=O)c(C)c1 | -0.4 | -5.6 | 105.0* | -0.4 | 90.9*
COc1cc(-c2nc3ccc4ccccc4c3c3c2CCC3)cc(OC)c1OC | 1.7 | 5.5 | 56.9 | -0.2 | .
Cc1nn(-c2ccc(F)cc2)c2nc(N)c(C#N)c(-c3cccs3)c12 | 2.4 | -34.0 | 99.7* | -0.4 | 42.3
COCCNC(=O)c1ccc2c(c1)NC(=O)CS2 | 0.1 | -6.1 | 4.7 | -0.1 | .
C/C(=N\NC(=O)CNC(=O)c1ccncc1)c1ccc(C)cc1 | -0.4 | -0.8 | 16.7 | -0.2 | .
